A selection: hits, their analogues and other compounds. The true share with any hit is near 2.7%.
Nrf2 block = blocks Nrf2 signaling; hit rate 2.1% among 360,000; Potency, µM (titrated, usually from 46 µM), hits mostly inhibitors; A549 ARE-Fluc reporter, luciferase luminescence, 18-24 h; note: nearly all actives have a fitted effect of over 60% in size
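Quantitative HTS in A549 cells stably bearing an antioxidant response element-firefly luciferase construct. Inhibition of Nrf2-driven transcription was scored by luminescence after 18-24 h of compound exposure at 37 °C.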
A549 viability = counter-screen for Nrf2 inhibitors: cytotoxicity in A549 cells | Potency, µM (series often up to 46 µM), usual class: inhibitors | A549 ARE-Fluc cells, CellTiter-Fluor viability, 18-24 h | AID 504648 | hit rate 0.16% among 390,000
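A549 ARE-Fluc cells in 5% FBS OPTI-MEM, 5000 cells/well, rested 2 h then exposed to compounds in concentration-response for 18-24 h at 37 °C. Viability by CellTiter-Fluor fluorescence (Ex 405/Em 525) after 30 min; luciferase luminescence (BugLite, 15 min, RT) read afterwards.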
Nrf2 activator = activators of Nrf2 (ARE) signaling. AREc32 ARE-luciferase reporter (MCF7-derived line), luminescence, 24 h. Potency, µM (titrated, usually from 46.1 µM), hits mostly activators. hit rate 0.31% among 410,000. AID 624171; note: nearly all actives have a fitted effect of over 65% in size
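Reporter line AREc32 (ARE-Fluc), seeded overnight in OPTI-MEM with 5% FBS; compound pin-transferred, 24 hr at 37 deg C, 5% CO2; luminescent read-out.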
ALOX12 inh = inhibitors of human 12S-lipoxygenase ALOX12; Potency, µM (doses to about 108 µM), actives largely listed as inhibitors; hit rate 1.1% among 580,000; P18054; purified 12hLO, xylenol orange hydroperoxide absorbance
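Purified human 12hLO (150 nM final) in 25 mM Hepes, 0.01% Triton X-100, pH 7.0 was preincubated 15 min at room temperature with compound. Then 40 uM arachidonic acid was added, 30 min. Hydroperoxide was read by Fe-XO absorbance ratio 573/405 nm.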
LDHA inh = blocks human lactate dehydrogenase A; purified LDHA, NADH/diaphorase-resazurin fluorescence; hits give low values; activity change, % (values are at about 110 or 230 µM); AID 1347041; hit rate 0.15% among 480,000; in the data active = activity change below about -30%; inconclusive = mostly about -25% to -30%
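LDH5 2 nM; NADH 0.06 mM, pyruvate 0.2 mM; 200 mM Tris pH 7.4, EDTA, Tween-20; 5 min RT. Detection: diaphorase 0.133 mg/mL + resazurin 37 µM, fluorescence ex540/em590 at 0 and 20 min; normalized to enzyme-free and DMSO wells.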
ERG Ets-DNA blk = inhibitors of human ERG Ets domain-DNA interaction | P11308 | fluorescence polarization, His-ERG Ets domain / labelled DNA | Potency, µM (doses to about 76.9 µM), hits mostly inhibitors | hit rate 0.028% among 370,000; active = well fitted inhibition curve with a large enough effect in the polarisation, with a control signal flat; inconclusive = small, poorly fitted or top-dose-only effect, or effect the other way, or a change in a side signal; inactive = no such curve, though single readings can be large or run the other way; the % refers to the polarisation;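 note: polarization taken with two DNA probes labelled with fluorescein and Texas red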
Target sequence (P11308 whole entry, looked up, the tested form may be a part): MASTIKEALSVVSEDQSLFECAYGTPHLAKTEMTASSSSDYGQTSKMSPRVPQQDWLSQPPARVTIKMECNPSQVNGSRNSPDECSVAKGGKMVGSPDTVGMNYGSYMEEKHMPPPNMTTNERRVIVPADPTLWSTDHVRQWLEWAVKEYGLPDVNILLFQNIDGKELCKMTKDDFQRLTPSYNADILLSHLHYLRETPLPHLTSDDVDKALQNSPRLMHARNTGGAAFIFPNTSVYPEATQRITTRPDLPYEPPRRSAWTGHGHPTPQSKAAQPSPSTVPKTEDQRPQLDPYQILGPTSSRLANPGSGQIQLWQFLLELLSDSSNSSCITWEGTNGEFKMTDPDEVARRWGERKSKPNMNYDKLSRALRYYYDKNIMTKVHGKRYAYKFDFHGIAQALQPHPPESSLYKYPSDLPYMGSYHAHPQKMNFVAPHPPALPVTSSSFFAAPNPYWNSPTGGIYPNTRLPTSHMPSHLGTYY
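His-tagged ERG Ets domain (1 uM in the protein solution; 300mM KCl, 50mM Tris-HCl, 1mM EDTA, 1mM DTT, pH 7.5) received compound, then a probe mix of 5 nM fluorescein-DNA and 100nM Texas-615-DNA. Fluorescence polarization was read for both dyes.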
Numbers stand for hits; i = inactive; ? = inconclusive; nt = not tested or not shown; [ ] = dose if it differs, or a comment. Unless noted, calls come from the whole dose curve; as a rule, active = well fitted curve in the direction sought with a large enough effect; inconclusive = small, poorly fitted or top-dose-only effect, or another doubt; inactive = no such curve, though single readings can be large; an effect the other way counts as inactive or inconclusive.

SMILES | Nrf2 block | A549 viability | Nrf2 activator | ALOX12 inh | LDHA inh | ERG Ets-DNA blk
O=[N+]([O-])c1cccc(OCCCN2CCC(Cc3ccccc3)CC2)c1 | i | i | i[9.22 µM] | 0.5µM | i | i
O=C1C(=Cc2cccc(O)c2O)SC(=S)N1CCCN1CCOCC1 | nt | nt | i | 6.31µM | i | nt
CC(C)(C)c1ccc(-c2noc(CCC(=O)NCC3CCCO3)n2)cc1 (stereo not given) | 0.581µM | i | i | i | i | i
CCOc1cc(CNc2ccc(N3CCCCC3)cc2)cc(Br)c1OCC(=O)NC(C)(C)C | 16µM | ? | i | ? | i | i
CC(C)n1c(SCC(=O)Nc2nc3c(s2)CCCC3)nc2c1c(=O)n(C)c(=O)n2C | 23µM | i | i | i | i | i
FC(F)Sc1ccc(NC(=S)NCCC2=CCCCC2)cc1 | nt | nt | nt | 17.8µM | i | nt
Cc1ccc(O)c(NC(=O)c2onc(C)c2Cl)c1 | i | i | 8.9µM | i | i | i
CCC1CCCCN1S(=O)(=O)c1ccc(C(=O)Nc2nc(-c3ccncc3)cs2)cc1 (stereo not given) | nt | nt | nt | ? | i | nt
O=C(Nc1ccc([N+](=O)[O-])cc1)c1ccc(Cn2cc([N+](=O)[O-])cn2)cc1 | 18µM | i | i | i | i | i
O=C(CSc1ncnc2c1cnn2-c1ccccc1Cl)N1CCN(C(=O)c2ccco2)CC1 | 14.6µM | i | i | i | i | i
O=C(O)c1ccccc1NS(=O)(=O)c1cccc(C(F)(F)F)c1 | i | i | i | i | i | i
Cc1cccc(NS(=O)(=O)c2ccc(C(=O)NCC(c3ccco3)N3CCCCC3)cc2)c1C (stereo not given) | 21µM | i | i | i | i | i
Cc1ccc(S(=O)(=O)Nc2ccc(SC(F)F)cc2)c(C)c1 | i | i | i | 16µM | i | i
CC1CCCCN1S(=O)(=O)c1ccc(NC(=O)c2cc(=O)c3cc(Cl)ccc3o2)cc1 (stereo not given) | nt | nt | nt | i | i | nt
CNC(=O)c1ccc(CN(C)c2nc3ccccc3o2)cc1 | nt | nt | nt | i | i | nt
Cn1cccc1/C=C1\SC(=Nc2ccccc2)NC1=O | i | ? | i | ? | i | i
Cn1c(=O)c2c(ncn2CC(=O)Nc2cc(S(=O)(=O)N3CCCCC3)ccc2Cl)n(C)c1=O | 20.6µM | i | i | i | i | i
O=C1Nc2cc(C(=O)N3CCN(c4ccccn4)CC3)ccc2S/C1=C\c1ccccc1 | 23.1µM | i | i | i | i | i
O=C(O)c1ccccc1-c1ccc(C=c2sc3nc4cc(Br)cnc4n3c2=O)o1 | nt | nt | i | 7.9µM | i | nt
CN(C)CC1CCC/C(=C/c2ccc(Cl)cc2)C1=O (stereo not given) | i | i | i | 35.5µM | i | i
O=C(NC1CCc2ccccc21)c1cc2c(s1)CCCC2 (stereo not given) | nt | nt | nt | i | i | nt
COc1ccc(/C=C/C(=O)Nc2ccc(C(C)=O)cc2)cc1S(=O)(=O)N1CCOCC1 | nt | nt | i | i | i | nt
Cc1ccc(CSc2ncn(-c3ccccc3)n2)cc1 | i | i | i | i | i | i
CC(=O)N1N=C(c2c(-c3ccccc3)c3cc(Cl)ccc3n(C)c2=O)CC1c1ccco1 (stereo not given) | nt | nt | nt | ? | i | nt
CC(C)c1ccc(OCCCCN2CCCCC2)cc1 | i | i | i | i | i | i
SMILES | Nrf2 block | A549 viability | Nrf2 activator | ALOX12 inh | LDHA inh | ERG Ets-DNA blk
CCOC(=O)C1CCN(Cc2cc(Cl)c3ccccc3c2O)CC1 | i | i | ? | nt | i | i
CC(C)c1ccc(NC(=O)CCC2CCCC2)cc1 | nt | nt | nt | i | i | nt
Nc1c(C(=O)Nc2ccc(Br)cc2)sc2nc(-c3ccco3)ccc12 | 13µM | ? | ? | ? | i | i
CCOC(=O)c1cc(NC(=O)C(c2ccccc2)c2ccccc2)ccc1N1CCOCC1 | nt | nt | nt | ? | i | nt
CCCNC(=O)c1nnsc1S(=O)c1ccc(Cl)cc1 (stereo not given) | i | i | i | i | i | i
NC(=S)NN=C1Cc2cccc3cccc1c23 | ? | i | i | ? | i | i
COCCNC(=O)c1cc2c(s1)-c1ccc(Cl)cc1SC2 | ? | i | i | i | i | i
COc1ccc(S(=O)(=O)NNS(=O)(=O)c2ccc(OC)c(OC)c2)cc1OC | nt | nt | i | nt | -81.3 | nt
CCOC(=O)c1ccc(NC(=S)NCCc2ccccc2F)cc1 | i | i | i | 39.8µM | i | i
CCOC(=O)[C@H]1O[C@@H]1C(=O)N[C@@H](CC(C)C)C(=O)NCCC(C)C | i | 20.6µM | i | nt | i | i
O=c1oc2ccccc2c(NC2CCCC2)c1NS(=O)(=O)c1cccc(F)c1 | nt | nt | nt | ? | i | nt
O=c1[nH]nc(Cc2ccc(-c3cccc(Cl)c3)o2)c2ccccc12 | 21µM | i | i | i | i | i
CC(NC(=O)c1cccc(F)c1)C12CC3CC(CC(C3)C1)C2 (stereo not given) | nt | nt | nt | ? | i | nt
O=C(CCNc1c(-c2ccccc2)nc2cnccn12)N1CCCC1 | nt | nt | nt | i | nt | nt
Cc1cc(C)nc(SCC(=O)Nc2cccc(S(=O)(=O)N(C)C)c2)n1 | 18µM | i | i | i | i | i
O=C(Nc1ccc(O)c(-c2nc3ccccc3o2)c1)c1cccc(Cl)c1 | nt | nt | nt | i | i | nt
CN(c1ccc(F)cc1)S(=O)(=O)c1ccc(Cl)c(C(=O)NCC(c2ccco2)N2CCCCC2)c1 (stereo not given) | ? | i | i | 0.79µM | i | i
CC(C)CNC(=O)COC(=O)C1c2ccccc2Oc2ccccc21 | i | i | i | i | i | i
CS(=O)(=O)Nc1ccc(C2=NN(C(=O)C3CCCCC3)C(c3cccs3)C2)cc1 (stereo not given) | 23.1µM | i | i | ? | i | i
COc1ccc(NC(=O)C23CC4CC(C2)CC(c2ccc(C)cc2)(C4)C3)cc1 | 16.4µM | i | i | i | i | i
CCCN1CCC(C(=O)O)CC1 | nt | nt | nt | i | i | nt
Cc1cccc(NC(=O)c2nc[nH]c2C(=O)NCCCCCNC(=O)OC(C)(C)C)c1 | 21µM | ? | i | i | i | i
CCN(Cc1ccccc1)S(=O)(=O)c1ccc(S(N)(=O)=O)cc1 | nt | nt | nt | ? | i | nt
CN(Cc1ccc(F)cc1F)C(=O)c1cc(Br)ccc1O | nt | nt | nt | 10µM | i | nt
Cc1ccc2c(c1)c1c3n2CCN(C(=O)C2CC2)C3CCC1 (stereo not given) | i | i | i | ? | i | i
SMILES | Nrf2 block | A549 viability | Nrf2 activator | ALOX12 inh | LDHA inh | ERG Ets-DNA blk
Cc1cccc(Cc2sc(N)nc2C)c1 | nt | nt | nt | ? | i | nt
Cc1cccc(Cl)c1OCCCn1ccnc1 | i | i | i | i | -37 | i
CCOC(=O)C1=C(O)/C(=C\c2cc(C)n(-c3ccc(F)cc3)c2C)N=C1C | i | i | i | 35µM | i | i
COC(=O)c1cc(=O)n(-c2ccc(F)cc2)c(=Nc2ccc(F)cc2)s1 | 21µM | ? | i | i | i | i
CC(C)N(C(=O)[C@H]1C[C@H](CC(=O)NCc2ccco2)C(=O)N2CCc3c([nH]c4cc(-c5ccco5)ccc34)[C@]12C)C(C)C | 15µM | i | i | i | i | i
N#C/C(=C\c1c(Oc2ccc(F)cc2)nc2ccccn2c1=O)c1nc2ccccc2s1 | i | i | i | ? | i | i
